JMJD2A Tudor inh – qHTS Assay for Inhibitors of JMJD2A-Tudor Domain; Lysine-specific demethylase 4A (Homo sapiens), O75164; AlphaScreen JMJD2A-Tudor / H3K4me3 peptide binding; Potency, µM (series often up to 114 µM), inactives show at the top dose activity change, negative = inhibition, usual class: inhibitors; 390,000 compounds, 4.4% hits; AID 504339, 2011; note: potency is the fitted concentration of half-maximal effect; % is set by controls: 0 for no effect and ±100 for the full control effect; nearly all actives have a fitted effect of over 50% in size
G9a inh – qHTS Assay for Inhibitors of Histone Lysine Methyltransferase G9a; Histone-lysine N-methyltransferase EHMT2 (Homo sapiens), Q96KQ7; G9a H3K9 monomethylation, AlphaScreen, 2 h; Potency, µM (titrated, usually from 102 µM), for inactives: at the highest dose activity, negative = inhibition, actives largely listed as inhibitors; 350,000 compounds, 8.8% hits; note: potency is the fitted concentration of half-maximal effect; % is set by controls: 0 for no effect and ±100 for the full control effect; nearly all actives have a fitted effect of over 75% in size
Target sequence (Q96KQ7 913-1193 limits assumed): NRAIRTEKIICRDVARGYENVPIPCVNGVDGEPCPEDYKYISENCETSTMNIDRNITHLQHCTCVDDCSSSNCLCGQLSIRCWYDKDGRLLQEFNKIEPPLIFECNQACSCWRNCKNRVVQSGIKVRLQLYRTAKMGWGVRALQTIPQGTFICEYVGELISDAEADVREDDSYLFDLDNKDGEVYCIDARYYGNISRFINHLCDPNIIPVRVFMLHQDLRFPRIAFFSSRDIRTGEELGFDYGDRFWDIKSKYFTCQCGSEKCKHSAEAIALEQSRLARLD
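Readings reflect AlphaScreen signal from monomethyl-H3K9 antibody detection. HMT at 20 nM; substrate b-H3K9 500 nM; cofactor SAM 20 uM; 2 h RT reaction; compounds tested as titrations in qHTS with 15 min preincubation.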
Six1-Eya2 blk – qHTS Assay for Inhibitors of the Six1/Eya2 Interaction | 360,000 compounds, 0.56% hits | activity change, % (test concentration not listed) | AlphaScreen GST-Six1/His-Eya2 binding, biochemical; stronger effect = lower value | Homeobox protein SIX1 (Homo sapiens) + Protein phosphatase EYA2 (Homo sapiens), …; in the data active = activity change below about -65%; inconclusive = mostly about -30% to -63%; note: % is set by controls: 0 for no effect and ±100 for the full control effect
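Six1/Eya2 binding was read as AlphaScreen signal after compounds were pinned into GST-Six1 plus His-tagged Eya2 (5X stock 250/500 nM) in pH 8.0 Tris/NaCl/TCEP buffer, beads added, then incubated 1 h, 37 C, dark.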
HP1b binding inh – HTS for Inhibitors of HP1-beta Chromodomain Interactions with Methylated Histone Tails | AlphaScreen HP1-beta / biotin-H3K9me3 peptide binding | Potency, µM (top dose mostly 114 µM), for inactives: top-dose activity change, negative = inhibition, most hits filed as inhibitors | 390,000 compounds, 0.56% hits | AID 540317, 2011; note: potency is the fitted concentration of half-maximal effect; nearly all actives have a fitted effect of over 70% in size
Target sequence (P83916 whole entry, looked up): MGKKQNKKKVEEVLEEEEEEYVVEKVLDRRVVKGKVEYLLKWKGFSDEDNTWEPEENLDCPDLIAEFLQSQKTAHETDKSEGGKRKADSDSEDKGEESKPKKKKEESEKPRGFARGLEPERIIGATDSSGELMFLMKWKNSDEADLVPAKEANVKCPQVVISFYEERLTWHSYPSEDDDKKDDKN
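Compound inhibition of the preformed complex between 50 nM HP1-beta and 50 nM biotinylated H3K9me3 peptide was read by AlphaScreen. Buffer was PBS pH 7.4 with 0.01% Tween-20. Incubations ran 30 min at room temperature, with 10 ug/mL donor/acceptor beads.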
BAZ2B block – qHTS Assay for Inhibitors of BAZ2B | Bromodomain adjacent to zinc finger domain protein 2B (Homo sapiens), Q9UIF8 | AlphaScreen BAZ2B-H3K14Ac peptide displacement | AID 504333, 2011 | 360,000 compounds, 4.4% hits | Potency, µM (highest dose often 114 µM), for the others: at the top dose activity change, negative = inhibition, hits mostly inhibitors; note: potency is the fitted concentration of half-maximal effect; % is set by controls: 0 for no effect and ±100 for the full control effect; nearly all actives have a fitted effect of over 60% in size
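Inhibition is scored as reduced AlphaScreen emission. The BAZ2B/b-H3(5-23)K14Ac complex (50 nM each) in PBS pH 7.4, 0.01% Tween-20 meets compound (up to 110 uM) for 30 min at RT before bead addition.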
CtBP-E1A blk – qHTS Assay for Inhibitors of the CtBP/E1A Interaction. activity change, % (concentration not given with the values). AlphaScreen GST-E1A/His-CtBP binding, 1536-well; stronger effect = lower value. 340,000 compounds, 0.49% hits. CtBP / adenovirus E1A interaction (AlphaScreen); in the data active = activity change below about -65%; inconclusive = mostly about -30% to -63%; note: % is set by controls: 0 for no effect and ±100 for the full control effect
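In 5 uL wells, 23 nL compound meets equimolar GST-E1A and His-CtBP (5X stock 125 nM each) for 2 h, 37 °C. Beads (5X, 50 ug/mL) then 1 h, 37 °C, dark.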
Numbers without * were called inactive; ? = inconclusive; / = no result given; ! = not active in a repeat; [ ] = remark or other dose. The list is not random: actives were taken first. Their share in the collection is about 10%. Unless noted, calls come from the whole dose curve; as a rule, active = well fitted inhibition curve with a large enough effect; inconclusive = small, poorly fitted or top-dose-only effect; inactive = no such curve, though single readings can be large or run the other way.

SMILES	JMJD2A Tudor inh	G9a inh	Six1-Eya2 blk	HP1b binding inh	BAZ2B block	CtBP-E1A blk
COc1cccc(Cn2c(-c3nonc3NC(C)=O)nc3ccccc32)c1	-11.6%	3.6%[59 µM]	/	24.3%	-3.9%	/
CC(OC(=O)c1cccc(N2C(=O)c3ccccc3C2=O)c1)C(=O)Nc1ccc(N(C)C)cc1 (centres undefined)	-12.4%	16.3%[59 µM]	-11.9	7.3%	?	-5.5
N#Cc1ccccc1NC(=S)NC(=O)C1CCC1	0.7%	70.8µM*	3.3	31.1%	-12.0%	-1.1
CCc1ccc(-n2c(=O)c3sc4ccccc4c3n(CC(=O)NCc3ccccc3)c2=O)cc1	-14.6%	10.0%[59 µM]	/	33.8%	1.5%	/
CCOc1ccccc1-n1nnc(S(=O)(=O)c2ccc(C)cc2)c1N	2.7%	25.3%[59 µM]	/	51.7%	0.7%	/
COC(=O)c1ccc(NC(=S)NC(=O)C2CCC2)cc1	-6.2%	79.4µM*	-2.7	46.6%	-6.4%	-7.4
CCCCN(CC)CCNC(=O)Cn1cnc2sc(C)c(S(=O)(=O)N3CCN(c4ccccc4OC)CC3)c2c1=O	-21.5%	-4.8%[59 µM]	/	7.6%	-3.2%	/
CCOc1ccc(CCNC(=O)CN2C(=O)COc3ccc(S(=O)(=O)N4CCCC4)cc32)cc1	-3.4%	9.4%[59 µM]	/	37.1%	?	/
COc1ccc(N2CCN(C(=O)c3ccc4c(c3)N(Cc3ccc(F)cc3)C(=O)c3ccccc3S4=O)CC2)cc1 (centres undefined)	?	?	/	6.6%	-38.5%	/
CCOc1ccc(S(=O)(=O)Nc2ccccc2C(=O)NCc2ccco2)cc1	-30.8%	50.1µM*	2.0	8.5%	?	6.8
CCC(CC)=N/N=C/c1c(O)n(CC)c2cc(C3=NNC(=O)CC3)ccc12	-21.7%	3.55µM*	?	26.9%	-27.7%	-17.5
CCc1ccccc1-n1c(SCC(=O)N2CCCC2)nnc1-c1ccccn1	?	-8.9%[59 µM]	-17.6	19.2%	56.2µM*	-8.8
Cc1cccc(-c2nc(S(=O)(=O)c3ccc(Cl)cc3)c(N3CCCCCC3)o2)c1	-25.4%	?	/	-17.7%	?	/
CN1CCN(CC/C=C2/c3ccccc3Sc3ccc(S(=O)(=O)N(C)C)cc32)CC1	?	50.1µM*!	-17.4	-13.2%	?	-18.1
COc1ccc(CN2CCN(Cc3ccc(C(F)(F)F)cc3)CC2)cc1	7.94µM*	7.08µM*	-8.5	?	25.1µM*	-14.5
Oc1c(Br)cc(Br)c(/C=N/n2c(-c3ccccc3)n[nH]c2=S)c1Br	7.94µM*	/	-15.9	?	50.1µM*	-9.8
Nc1c(C(=O)Nc2ccc(Cl)c(C(=O)O)c2)sc2nc3c(cc12)CCCC3	-2.1%	44.7µM*	-74.3*	43.7%	-14.9%	-78.4*
Cn1ccnc1-c1nc2ccccc2[nH]c1=O	35.5µM*	2.51µM*	-21.5	20.0%	17.8µM*	-16.9
CC(=O)c1ccc(Sc2ccccc2N)c([N+](=O)[O-])c1	?	44.7µM*	-16.9	-22.2%	?	/
CCN1CCOC(=O)C1CC(=O)Nc1ccc(Br)cc1 (centres undefined)	-13.4%	2.51µM*	/	-13.5%	-36.0%	/
COc1ccc(C(C[N+](=O)[O-])c2c(-c3ccccc3)cc3ccccn23)cc1 (centres undefined)	?	?	-15.7	?	-34.9%	-10.0
O=[N+]([O-])c1nn(-c2ccc3c(c2)OCCO3)n(O)c1=NCc1ccc(F)cc1Cl	-2.1%	-4.0%[59 µM]	12.6	6.9%	-19.6%	1.0
COc1ccc(NC(=O)c2oc3ccccc3c2NC(=O)c2cc(C)cc(C)c2)c(OC)c1	-15.2%	-0.9%[59 µM]	/	26.9%	-32.9%	/
N#Cc1cccc(S(=O)(=O)N2CCN(c3nc(-c4cccs4)nc4ccccc34)CC2)c1	-10.2%	/	/	29.8%	/	/
O=C(O)/C=C/C(=O)Nc1ccc(NC(=O)c2ccccc2)c(Cl)c1	-13.4%	50.1µM*	-0.1	17.4%	18.8%	-12.0
SMILES	JMJD2A Tudor inh	G9a inh	Six1-Eya2 blk	HP1b binding inh	BAZ2B block	CtBP-E1A blk
Cc1nc2c(-c3ccccc3)c(C)nn2c(C)c1CCC(=O)Nc1ccccc1F	7.4%	12.3%[59 µM]	/	19.9%	-2.4%	/
COc1ccc(NC(=O)c2ccc3c(=O)n4nc(Nc5ccccc5C)sc4nc3c2)cc1Cl	-1.0%	?	/	20.0%	-3.4%	/
NS(=O)(=O)c1ccc(CCNC(=O)CSc2nc3ccsc3c(=O)n2CC2CCC(C(=O)O)CC2)cc1 (centres undefined)	5.1%	8.9%	0.2	30.4%	-6.5%	/
CC1CCN(CCOc2ccc(C(=O)c3ccccc3)cc2)CC1	?	7.08µM*	-8.1	20.4%	?	2.2
CCOC(=O)CS(=O)(=O)c1nc(-c2ccc(F)cc2)cc(C(F)(F)F)n1	-2.5%	?	5.4	31.6%	-2.7%	11.5
Cc1cccc(-n2nc(C)c(C(=O)Nc3cc(C)ccc3C)c2-n2cccc2)c1	0.3%	0.0%[59 µM]	/	29.0%	-0.2%	/
COc1cc(/C=C2\C(=N)N3N=C(C)SC3=NC2=O)cc(Cl)c1OCCOc1ccc(NC(C)=O)cc1	-6.4%	-1.6%	-2.3	13.5%	79.4µM*	-10.3
Cc1ccsc1/C=N/Nc1nc2ccccc2s1	-33.2%	3.6%[59 µM]	-1.2	-15.7%	?	-14.5
O=C(c1ccc2c(c1)CCCC2)N1CCN(c2nc3c(F)cccc3s2)CC1	-11.7%	-15.5%[59 µM]	/	-12.9%	-17.6%	/
COCC(C)NCC(=O)NC(C)CCc1ccccc1 (centres undefined)	1µM*	8.91µM*	11.1	-32.1%	56.2µM*	2.0
CC(=O)Nc1ccc(NC(=O)C2Cc3ccccc3N2C(=O)c2ccccc2)cc1 (centres undefined)	-10.6%	3.9%[59 µM]	/	13.1%	-2.5%	/
CCOc1ccc(C2Nc3cccc4cccc(c34)N2)cc1OC	?	10µM*	-28.7	50.1µM*	-38.7%	-7.3
Fc1ccc(/C=C2\CCCC3=C2NC(=S)NC3c2ccc(F)cc2)cc1 (centres undefined)	/	22.4µM*	/	/	?	/
CCOC(=O)c1scc(-c2ccccc2)c1S(=O)(=O)Nc1cc(Cl)c(OC)cc1OC	-23.7%	10µM*	/	?	?	/
CCN(CC)CCCN1C(=O)C(O)=C(C(=O)c2ccc(C)o2)C1c1ccc(C)o1 (centres undefined)	?	20µM*	1.4	42.9%	-29.5%	0.8

Source: PubChem BioAssay (National Center for Advancing Translational Sciences (NCATS))
